Source: PubChem BioAssay (NCI)
Compounds without any hit were thinned out: in the full panel of roughly 79,000, 15% have a hit. Active and inactive are the calls of the source. Rule as the data show it: active = growth inhibition above about 70%; inactive = the rest.

Key:
[1] = NCI Yeast Anticancer Drug Screen. Data for the rad50 strain (AID 155);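 also: 0% = growth of vehicle-only cultures of the same strain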; conditions: S. cerevisiae rad50 strain growth inhibition, active compounds read high
Summary of the method: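 Vehicle-treated cultures provide the reference for the growth inhibition reported for compound-exposed, repair-deficient yeast.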

[2] = NCI Yeast Anticancer Drug Screen. Data for the mec2-1 strain (AID 157); conditions: S. cerevisiae mec2-1 strain, active compounds read high
Summary of the method: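 mec2-1 yeast strain, carrying an alteration in DNA damage repair or cell cycle control, was exposed to compounds; growth inhibition was measured relative to vehicle-treated controls.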

[3] = NCI Yeast Anticancer Drug Screen. Data for the sgs1 mgt1 strain (AID 161);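 also: 0% = growth of cultures given vehicle only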; conditions: S. cerevisiae sgs1 mgt1 strain, active compounds read high
Summary of the method: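 Yeast cells carrying a defined DNA-repair defect were exposed to test compounds. Growth inhibition was measured relative to vehicle-treated controls.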

[4] = NCI Yeast Anticancer Drug Screen. Data for the cln2 rad14 strain (AID 165);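 also: 0% = growth equal to vehicle treated cultures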; conditions: S. cerevisiae cln2 rad14 strain, active compounds read high
Summary of the method: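 Yeast carrying cln2 and rad14 alterations (cell cycle control and DNA damage repair) were exposed to compounds. Growth inhibition was measured against vehicle-treated controls.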

[5] = NCI Yeast Anticancer Drug Screen. Data for the bub3 strain (AID 167); conditions: S. cerevisiae bub3 mutant strain, active compounds read high
Summary of the method: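 Mutant yeast screening strain plus compound; vehicle-treated cultures serve as the 0% inhibition reference.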

[6] = NCI Yeast Anticancer Drug Screen. Data for the mlh1 rad18 strain (AID 175); conditions: S. cerevisiae mlh1 rad18 strain growth inhibition, active compounds read high
Summary of the method: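 Growth inhibition of the yeast strain was measured after compound exposure and expressed relative to vehicle-treated controls. The strain carries defined defects in DNA damage repair.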

[7] = at 5.0 µM (retest, dose inferred, filed as 0.5)
[8] = at 50.0 µM (retest, dose inferred, filed as 5.0)

Measured: growth inhibition

COC12C(COC(C)=O)C3=C(C(=O)C(C)=C(N4CCCCC4)C3=O)N1CC1NC12 (configuration not stated)
active: [1]; [7] 93% | [1]; [8] 97% | [1]; at 50.0 µM 89.5% | [2]; [7] 96% | [2]; [8] 95% | [2]; at 50.0 µM 91.7% | [3]; [7] 79% | [3]; [8] 97% | [3]; at 50.0 µM 90.5% | [4]; [7] 93% | [4]; [8] 97% | [4]; at 50.0 µM 86.6% | [5]; [8] 96% | [5]; at 50.0 µM 88% | [6]; [7] 98% | [6]; [8] 97% | [6]; at 50.0 µM 90%
inactive: [5]; [7] 67%

CC(C)(c1ccccc1)c1ccc(O)cc1
active: [1]; at 50.0 µM 98% | [2]; [8] 88% | [2]; at 50.0 µM 99% | [3]; at 50.0 µM 99.7% | [4]; [8] 71% | [4]; at 50.0 µM 98.8% | [5]; [8] 97% | [5]; at 50.0 µM 99.5% | [6]; [8] 97% | [6]; at 50.0 µM 99.5%
inactive: [1]; [7] -5% | [1]; [8] 58% | [2]; [7] -38% | [3]; [7] -7% | [3]; [8] 46% | [4]; [7] -9% | [5]; [7] -23% | [6]; [7] -8%

NC(=O)CNCc1ccc([As]=O)cc1 (configuration not stated)
inactive: [1]; [7] 2% | [1]; [8] 1% | [2]; [7] 3% | [2]; [8] -2% | [2]; at 50.0 µM 50.1% | [3]; [7] 0% | [3]; [8] -2% | [4]; [7] 1% | [4]; [8] 3% | [4]; at 50.0 µM 10.4% | [5]; [7] 3% | [5]; [8] 8% | [6]; [7] 12% | [6]; [8] -6% | [6]; at 50.0 µM 69.5%
active: [1]; at 50.0 µM 72.8% | [3]; at 50.0 µM 71.1% | [5]; at 50.0 µM 74.2%

Cc1cc(N(CCCl)CCCl)ccc1C=Nc1ccc(-c2csc(COc3ccccc3)n2)c(Cl)c1
inactive: [1]; [7] 4% | [2]; [7] -13% | [3]; [7] 23% | [4]; [7] -10% | [5]; [7] 6% | [6]; [7] 52%
active: [1]; [8] 93% | [1]; at 50.0 µM 94% | [2]; [8] 90% | [2]; at 50.0 µM 95.6% | [3]; [8] 95% | [3]; at 50.0 µM 95% | [4]; [8] 94% | [4]; at 50.0 µM 89.1% | [5]; [8] 91% | [5]; at 50.0 µM 90.3% | [6]; [8] 94% | [6]; at 50.0 µM 94.5%

CCOP(=O)(O)C(Nc1ccc(N=Nc2ccccc2)cc1)c1cccc(C(Nc2ccc(N=Nc3ccccc3)cc2)P(=O)(O)OCC)c1 (configuration not stated)
inactive: [1]; [7] 10% | [1]; [8] 29% | [1]; at 50.0 µM 49.4% | [2]; [7] 0% | [2]; [8] 46% | [2]; at 50.0 µM 47.6% | [3]; [7] 5% | [3]; [8] 8% | [3]; at 50.0 µM 46.3% | [4]; [7] 6% | [4]; [8] 27% | [4]; at 50.0 µM 44% | [5]; [7] 4% | [5]; [8] 35% | [5]; at 50.0 µM 42.5% | [6]; [7] 7% | [6]; [8] 42% | [6]; at 50.0 µM 47.9%

COc1ccc(-c2c(C)c(C(=O)O)nc(-c3ccc4c(O)c(OC)c5c(c4n3)=NC(C)(C)N=5)c2N)c(O)c1OC
active: [1]; [7] 76% | [1]; [8] 92% | [1]; at 50.0 µM 75.1% | [4]; [8] 76% | [6]; [8] 87%
inactive: [2]; [7] 20% | [2]; [8] 68% | [2]; at 50.0 µM 33% | [3]; [7] 39% | [3]; [8] 60% | [3]; at 50.0 µM 41.4% | [4]; [7] 16% | [4]; at 50.0 µM 47% | [5]; [7] -1% | [5]; [8] 7% | [5]; at 50.0 µM 19.9% | [6]; [7] 59% | [6]; at 50.0 µM 61.5%

C[N-]c1nnnn1C.[Au+].c1ccc([PH+](c2ccccc2)c2ccccc2)cc1
active: [1]; [7] 99% | [1]; [8] 97% | [1]; at 50.0 µM 96.3% | [2]; [7] 99% | [2]; [8] 95% | [2]; at 50.0 µM 97.9% | [3]; [7] 99% | [3]; [8] 97% | [3]; at 50.0 µM 97% | [4]; [7] 96% | [4]; [8] 95% | [4]; at 50.0 µM 97.2% | [5]; [7] 98% | [5]; [8] 96% | [5]; at 50.0 µM 96% | [6]; [7] 97% | [6]; [8] 94% | [6]; at 50.0 µM 97%

Cc1ccc(S(=O)(=O)OC2CCC3C4CC=C5CC(SC(=N)N)CCC5(C)C4CCC23C)cc1 (configuration not stated)
inactive: [1]; [7] 67% | [1]; at 50.0 µM 47.9% | [2]; [7] 37% | [2]; [8] 28% | [2]; at 50.0 µM 29.6% | [4]; [7] 4% | [4]; [8] 6% | [4]; at 50.0 µM 3% | [5]; [7] 51% | [5]; [8] 36% | [5]; at 50.0 µM 26.1% | [6]; [7] 51% | [6]; [8] 44% | [6]; at 50.0 µM 66.3%
active: [1]; [8] 82% | [3]; [7] 96% | [3]; [8] 95% | [3]; at 50.0 µM 94.1%

CC(=O)Nc1cccc([As+](C)(c2cccc(NC(C)=O)c2)c2cccc(NC(C)=O)c2)c1
inactive: [1]; [7] -1% | [1]; [8] 11% | [1]; at 50.0 µM 4.35% | [2]; [7] 13% | [2]; [8] 14% | [2]; at 50.0 µM -2% | [3]; [7] -14% | [3]; [8] 13% | [3]; at 50.0 µM -5.65% | [4]; [7] 18% | [4]; [8] 15% | [4]; at 50.0 µM -26% | [5]; [7] 5% | [5]; [8] 3% | [5]; at 50.0 µM 6.05% | [6]; [7] 7% | [6]; [8] 11% | [6]; at 50.0 µM 8.65%
